Measurements taken from the supplement of paper PMC10849652.
The full data set covers some 7,900 targets. This sample favours those with a hit. About 0.6% of all pairs of compound and target were hits.

Tests used:
Test in all cases: log2 fold change, soluble protein after heating vs DMSO (PISA); higher = thermal stabilisation; K562 cells, 10 uM, 30 min; active = over 0.2 and 3.5 SD of the protein, either way, in both replicates (recomputed)
[1] = compound: C1COCCN1CCN2C3=CC=CC=C3N=C2NC(=O)C4=CC(=CC=C4)[N+](=O)[O-] [IRAK-1-4 Inhibitor I]
Procedure, shortened: (§1)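 K562 cells at 2×10^6 cells/mL were treated for 30 min with 10 μM compound, and aliquots were heated for 3 min over 48°C-58°C before pooling. Extraction used PBS with 0.5% NP-40 at 4°C, and soluble protein was the supernatant after 21,000xg for 90 min, measured by TMTpro 16plex LC-MS/MS with channel sums equalised. Thermal stability values, relative to control samples and from duplicates, are log2 fold changes.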

[2] = compound: C=CC(=O)N1CCC[C@@H](n2nc(-c3ccc(Oc4ccccc4)cc3)c3c(N)ncnc32)C1 [ibrutinib]
Procedure, shortened: as §1

[3] = compound: CC(=O)c1cnc2ccc(-c3cc(Cl)c(O)c(Cl)c3)nc2c1N[C@H]1CC[C@H](CN(C)C)CC1
Procedure, shortened: as §1

[4] = compound: CC(C)(C)Cn1c(N)nc2ccc(-c3[nH]c(C(C)(C)C)nc3-c3ccc(F)cc3)nc21 [ralimetinib]
Procedure, shortened: as §1

[5] = compound: CC(C)(O)CC(=O)NCCn1ccc2ncnc(Nc3ccc(Oc4cccc(C(F)(F)F)c4)c(Cl)c3)c21
Procedure, shortened: as §1

[6] = compound: CC(C)C1=C2N=C(C=C(N2N=C1)NCC3=CC=CC=C3)NCCCCCCN
Procedure, shortened: as §1

[7] = compound: CC(C)C[C@@H](C=O)NC(=O)[C@H](CC(C)C)NC(=O)[C@H](CC(C)C)NC(=O)OCc1ccccc1
Procedure, shortened: as §1

[8] = compound: CC(C)N(C[C@H]1O[C@@H](n2cnc3c(N)ncnc32)[C@H](O)[C@@H]1O)[C@H]1C[C@@H](CCc2nc3cc(C(C)(C)C)ccc3[nH]2)C1 [pinometostat]
Procedure, shortened: as §1

[9] = compound: CC1=C(C(CC(=O)N1)C2=CC=C(C=C2)C(F)(F)F)C(=O)NC3=C(C=C4C(=C3)C=NN4)F
Procedure, shortened: as §1

[10] = compound: CC1=C(C2=C(C=C1)C(=O)C3=CC=CC=C3N2CCCN)C
Procedure, shortened: as §1

[11] = compound: CC1=C(C=C(C=C1)NC(=O)C2=CC(=CC=C2)C(C)(C)C#N)NC3=CC4=C(C=C3)N=CN(C4=O)C
Procedure, shortened: as §1

[12] = compound: CC1=C(C=C(C=C1)NC(=O)C2=CC(=CC=C2)N(C)C)NC(=O)C3=CC=C(C=C3)O
Procedure, shortened: as §1

[13] = compound: CC1=CC=C(C=C1)SC2=C3C=C(SC3=CN=C2)C(=O)N
Procedure, shortened: as §1

[14] = compound: CC1=NC(=CC=C1)C2=C(N=C(N2)C(C)(C)C)C3=CC4=NC=CN=C4C=C3
Procedure, shortened: as §1

[15] = compound: CCCCN(Cc1ccc(C(=O)NO)cc1)C(=O)Nc1ccccc1 [Nexturastat A]
Procedure, shortened: as §1

[16] = compound: CCCS(=O)(=O)Nc1ccc(F)c(C(=O)c2c[nH]c3ncc(-c4ccc(Cl)cc4)cc23)c1F [vemurafenib]
Procedure, shortened: as §1

[17] = compound: CCCS(=O)(=O)Nc1ccc(F)c(C(=O)c2c[nH]c3ncc(Cl)cc23)c1F
Procedure, shortened: as §1

[18] = compound: CCCc1cc(C)[nH]c(=O)c1CNC(=O)c1cc(-c2ccnc(N3CCN(C)CC3)c2)cc2c1cnn2C(C)C
Procedure, shortened: as §1

[19] = compound: CCN(CC)Cc1ccc2cc(COC(=O)Nc3ccc(C(=O)NO)cc3)ccc2c1 [givinostat]
Procedure, shortened: as §1

[20] = compound: CCN(CCCOc1ccc2c(Nc3cc(CC(=O)Nc4cccc(F)c4)[nH]n3)ncnc2c1)CCOP(=O)(O)O [barasertib]
Procedure, shortened: as §1

Measured: log2 fold change

IFT80 isoform 3 (UniProt Q9P2H3)
Chain of UniProt Q9P2H3 (Q9P2H3 whole entry, looked up): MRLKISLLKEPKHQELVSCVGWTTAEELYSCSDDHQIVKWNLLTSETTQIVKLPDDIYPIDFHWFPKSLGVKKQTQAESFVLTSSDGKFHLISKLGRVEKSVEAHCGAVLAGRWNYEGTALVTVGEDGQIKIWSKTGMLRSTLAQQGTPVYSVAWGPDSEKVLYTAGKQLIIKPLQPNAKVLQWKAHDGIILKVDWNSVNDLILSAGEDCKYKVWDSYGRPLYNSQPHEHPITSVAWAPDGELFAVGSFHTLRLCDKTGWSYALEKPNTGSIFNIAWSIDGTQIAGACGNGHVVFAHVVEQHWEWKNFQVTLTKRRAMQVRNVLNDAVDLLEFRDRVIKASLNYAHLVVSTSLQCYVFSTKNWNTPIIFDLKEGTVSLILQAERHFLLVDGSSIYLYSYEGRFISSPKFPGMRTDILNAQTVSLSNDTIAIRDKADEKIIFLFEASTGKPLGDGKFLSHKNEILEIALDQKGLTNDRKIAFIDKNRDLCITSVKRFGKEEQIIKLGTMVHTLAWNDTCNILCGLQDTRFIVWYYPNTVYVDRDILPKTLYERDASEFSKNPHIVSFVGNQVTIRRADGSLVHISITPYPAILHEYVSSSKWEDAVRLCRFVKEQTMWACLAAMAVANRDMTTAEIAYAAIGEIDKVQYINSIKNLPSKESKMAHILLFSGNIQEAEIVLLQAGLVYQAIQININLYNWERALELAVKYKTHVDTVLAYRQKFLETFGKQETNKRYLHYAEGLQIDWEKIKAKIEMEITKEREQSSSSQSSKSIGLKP
inactive: [1] 0.03 | [2] 0.099 | [3] -0.073 | [4] -0.02 | [5] -0.118 | [6] -0.113 | [7] 0.072 | [8] 0.049 | [9] -0.085 | [10] 0.073 | [11] -0.023 | [12] 0.038 | [13] 0.004 | [14] 0.005 | [15] -0.021 | [16] -0.042 | [17] 0.039 | [18] -0.013 | [19] -0.104 | [20] -0.004

FYB1 isoform 3 (UniProt O15117)
Chain of UniProt O15117 (O15117 whole entry, looked up): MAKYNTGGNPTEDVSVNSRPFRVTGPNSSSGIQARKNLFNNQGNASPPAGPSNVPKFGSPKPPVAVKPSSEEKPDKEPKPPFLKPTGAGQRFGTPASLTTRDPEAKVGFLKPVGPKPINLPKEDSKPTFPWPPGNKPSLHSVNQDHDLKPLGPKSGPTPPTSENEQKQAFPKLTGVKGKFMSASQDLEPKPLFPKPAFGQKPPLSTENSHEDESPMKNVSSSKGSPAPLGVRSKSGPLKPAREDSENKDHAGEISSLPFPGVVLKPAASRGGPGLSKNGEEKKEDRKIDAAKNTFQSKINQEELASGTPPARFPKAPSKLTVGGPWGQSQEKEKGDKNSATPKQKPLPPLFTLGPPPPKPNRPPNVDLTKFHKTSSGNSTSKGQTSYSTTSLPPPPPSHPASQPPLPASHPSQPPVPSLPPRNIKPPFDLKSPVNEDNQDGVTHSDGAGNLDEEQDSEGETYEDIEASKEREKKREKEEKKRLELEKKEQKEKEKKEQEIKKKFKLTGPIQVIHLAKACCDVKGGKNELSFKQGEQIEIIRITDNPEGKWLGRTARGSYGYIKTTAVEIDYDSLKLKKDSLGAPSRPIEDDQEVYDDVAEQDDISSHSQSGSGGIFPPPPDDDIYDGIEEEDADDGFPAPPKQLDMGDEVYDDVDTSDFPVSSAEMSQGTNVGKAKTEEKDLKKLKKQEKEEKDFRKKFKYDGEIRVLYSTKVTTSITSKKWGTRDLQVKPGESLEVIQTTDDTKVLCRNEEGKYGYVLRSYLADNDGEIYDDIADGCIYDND
inactive: [1] 0.009 | [2] -0.012 | [3] -0.193 | [4] 0.308 | [5] 0.06 | [6] -0.069 | [7] 0.226 | [8] 0.002 | [9] -0.075 | [10] 0.129 | [11] 0.073 | [12] 0.063 | [13] 0.093 | [14] 0.051 | [15] 0.011 | [16] -0.009 | [17] 0.169 | [18] -0.03 | [19] 0.066 | [20] 0.052

HBZ (UniProt P02008)
inactive: [1] 0.025 | [2] -0.001 | [3] -0.005 | [4] -0.052 | [5] -0.042 | [6] 0.102 | [7] -0.019 | [8] -0.017 | [9] 0.004 | [10] 0.088 | [11] 0.01 | [12] -0.074 | [13] 0.025 | [14] 0.042 | [15] -0.013 | [16] -0.028 | [17] -0.006 | [18] -0.008 | [19] -0.052 | [20] 0.044

FHOD1 (UniProt Q9Y613)
Chain of UniProt Q9Y613 (Q9Y613 whole entry, looked up): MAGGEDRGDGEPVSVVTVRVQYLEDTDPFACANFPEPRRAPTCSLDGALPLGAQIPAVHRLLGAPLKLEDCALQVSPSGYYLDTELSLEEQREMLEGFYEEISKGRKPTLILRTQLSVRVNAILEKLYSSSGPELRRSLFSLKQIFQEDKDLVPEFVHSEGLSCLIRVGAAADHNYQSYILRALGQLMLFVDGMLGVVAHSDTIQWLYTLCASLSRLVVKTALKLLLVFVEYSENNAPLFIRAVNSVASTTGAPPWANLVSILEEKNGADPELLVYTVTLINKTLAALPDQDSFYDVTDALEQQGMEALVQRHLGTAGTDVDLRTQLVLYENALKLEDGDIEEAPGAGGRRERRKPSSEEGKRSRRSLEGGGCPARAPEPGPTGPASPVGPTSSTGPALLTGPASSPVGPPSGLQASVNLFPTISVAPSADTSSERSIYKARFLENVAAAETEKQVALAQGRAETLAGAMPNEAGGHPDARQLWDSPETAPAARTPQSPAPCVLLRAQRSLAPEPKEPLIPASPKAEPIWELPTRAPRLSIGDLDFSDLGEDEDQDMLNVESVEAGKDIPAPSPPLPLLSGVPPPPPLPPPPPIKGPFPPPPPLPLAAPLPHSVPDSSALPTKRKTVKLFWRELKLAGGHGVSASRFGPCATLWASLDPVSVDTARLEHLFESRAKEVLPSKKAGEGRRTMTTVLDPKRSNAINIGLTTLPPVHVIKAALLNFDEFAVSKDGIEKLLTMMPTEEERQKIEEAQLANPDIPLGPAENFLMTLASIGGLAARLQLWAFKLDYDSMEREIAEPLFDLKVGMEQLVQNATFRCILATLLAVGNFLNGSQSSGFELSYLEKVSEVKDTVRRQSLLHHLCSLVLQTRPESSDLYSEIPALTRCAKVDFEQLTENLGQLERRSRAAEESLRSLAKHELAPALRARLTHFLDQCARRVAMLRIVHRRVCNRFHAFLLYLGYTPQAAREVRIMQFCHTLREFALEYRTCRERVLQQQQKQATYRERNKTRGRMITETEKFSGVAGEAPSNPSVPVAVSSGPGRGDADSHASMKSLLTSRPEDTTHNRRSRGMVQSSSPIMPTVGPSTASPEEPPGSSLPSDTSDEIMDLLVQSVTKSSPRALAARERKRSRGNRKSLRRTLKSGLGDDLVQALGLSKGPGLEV
inactive: [1] -0.053 | [2] 0.011 | [3] 0.042 | [4] 0.193 | [5] 0.035 | [6] -0.197 | [7] 0.148 | [8] 0.458 | [9] 0.07 | [11] -0.288 | [12] 0.073 | [13] -0.063 | [14] -0.09 | [15] 0.365 | [16] -0.002 | [17] -0.134 | [18] 0.132 | [19] 0.024 | [20] 0.044

GTF2B (UniProt Q00403)
Chain of UniProt Q00403 (Q00403 whole entry, looked up): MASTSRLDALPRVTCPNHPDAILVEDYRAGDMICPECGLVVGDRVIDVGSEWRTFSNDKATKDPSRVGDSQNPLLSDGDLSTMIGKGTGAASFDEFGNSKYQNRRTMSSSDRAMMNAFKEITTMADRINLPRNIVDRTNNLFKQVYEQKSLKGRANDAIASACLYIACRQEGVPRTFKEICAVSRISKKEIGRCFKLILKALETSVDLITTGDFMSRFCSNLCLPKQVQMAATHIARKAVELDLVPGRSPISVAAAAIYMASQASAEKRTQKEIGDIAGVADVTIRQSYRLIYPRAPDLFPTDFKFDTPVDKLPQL
inactive: [1] -0.063 | [2] -0.064 | [3] -0.023 | [4] 0.044 | [5] -0.215 | [6] -0.125 | [7] 0.068 | [8] 0 | [9] -0.026 | [10] 0.07 | [11] -0.018 | [12] -0.092 | [13] 0.097 | [14] 0.097 | [15] -0.031 | [16] 0.104 | [17] 0.167 | [18] 0.017 | [19] 0.058 | [20] 0.044

FRA10AC1 isoform 3 (UniProt Q70Z53)
Chain of UniProt Q70Z53 (Q70Z53 whole entry, looked up): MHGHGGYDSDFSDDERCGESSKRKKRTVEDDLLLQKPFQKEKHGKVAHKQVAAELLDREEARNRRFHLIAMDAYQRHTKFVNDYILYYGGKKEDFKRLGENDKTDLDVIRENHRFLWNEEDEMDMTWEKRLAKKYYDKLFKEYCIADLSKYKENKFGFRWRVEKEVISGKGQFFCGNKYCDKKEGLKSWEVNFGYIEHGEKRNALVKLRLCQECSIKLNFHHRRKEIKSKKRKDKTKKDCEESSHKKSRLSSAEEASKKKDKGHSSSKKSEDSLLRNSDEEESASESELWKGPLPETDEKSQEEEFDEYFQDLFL
inactive: [1] 0.005 | [2] -0.014 | [3] 0.024 | [5] -0.024 | [6] 0.169 | [8] 0.001 | [9] -0.03 | [10] -0.201 | [11] -0.068 | [13] 0.04 | [14] 0.041 | [15] -0.096 | [16] 0.104 | [17] 0.001 | [18] -0.001 | [19] 0.052 | [20] -0.002

HSPA8 (UniProt E9PN89)
inactive: [1] -0.032 | [2] -0.069 | [3] -0.145 | [5] 0.127 | [6] 0.085 | [8] -0.004 | [9] 0.07 | [10] 0.043 | [11] -0.158 | [13] -0.261 | [14] -0.144 | [15] -0.019 | [16] -0.276 | [17] -0.507 | [18] -0.689 | [19] 0.182 | [20] 0.03

GAK (UniProt O14976)
Chain of UniProt O14976 (O14976 whole entry, looked up): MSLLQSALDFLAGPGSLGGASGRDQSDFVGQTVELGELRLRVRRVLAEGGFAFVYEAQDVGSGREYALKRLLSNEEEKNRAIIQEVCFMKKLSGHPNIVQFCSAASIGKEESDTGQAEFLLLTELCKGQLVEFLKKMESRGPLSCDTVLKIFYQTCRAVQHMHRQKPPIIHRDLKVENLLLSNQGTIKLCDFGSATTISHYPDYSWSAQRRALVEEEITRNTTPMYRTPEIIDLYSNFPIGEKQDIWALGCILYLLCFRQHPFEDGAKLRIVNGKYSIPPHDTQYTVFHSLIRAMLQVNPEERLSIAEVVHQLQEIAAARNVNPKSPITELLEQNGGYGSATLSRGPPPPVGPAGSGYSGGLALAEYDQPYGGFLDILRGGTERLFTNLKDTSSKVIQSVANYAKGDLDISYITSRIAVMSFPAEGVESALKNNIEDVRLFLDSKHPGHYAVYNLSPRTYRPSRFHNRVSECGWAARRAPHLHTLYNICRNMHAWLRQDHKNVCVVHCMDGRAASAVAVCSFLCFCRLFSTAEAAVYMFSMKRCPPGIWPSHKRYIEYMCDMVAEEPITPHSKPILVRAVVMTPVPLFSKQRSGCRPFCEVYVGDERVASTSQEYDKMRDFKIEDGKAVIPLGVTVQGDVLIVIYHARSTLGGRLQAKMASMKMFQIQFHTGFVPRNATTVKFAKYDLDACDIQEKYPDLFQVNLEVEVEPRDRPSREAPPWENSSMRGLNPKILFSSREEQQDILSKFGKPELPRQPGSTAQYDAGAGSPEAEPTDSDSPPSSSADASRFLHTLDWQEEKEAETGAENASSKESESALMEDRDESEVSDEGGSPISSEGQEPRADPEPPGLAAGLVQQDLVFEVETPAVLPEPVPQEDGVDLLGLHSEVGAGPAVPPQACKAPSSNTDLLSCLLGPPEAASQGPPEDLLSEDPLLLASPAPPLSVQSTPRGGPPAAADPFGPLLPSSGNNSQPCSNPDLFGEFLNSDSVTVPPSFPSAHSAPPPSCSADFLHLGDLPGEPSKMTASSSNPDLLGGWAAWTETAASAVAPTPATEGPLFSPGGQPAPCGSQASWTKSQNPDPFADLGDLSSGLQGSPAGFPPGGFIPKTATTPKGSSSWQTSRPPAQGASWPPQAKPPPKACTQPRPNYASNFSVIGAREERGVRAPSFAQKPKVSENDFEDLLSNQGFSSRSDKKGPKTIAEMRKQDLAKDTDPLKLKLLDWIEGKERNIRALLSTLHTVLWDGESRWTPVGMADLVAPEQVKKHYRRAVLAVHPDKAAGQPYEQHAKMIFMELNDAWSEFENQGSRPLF
inactive: [1] -0.222 | [3] 1.15 | [4] 1.13 | [5] -0.015 | [6] -0.81 | [7] 0.084 | [8] 0.344 | [9] -0.213 | [10] -0.187 | [11] 0.214 | [12] 0.038 | [13] -0.337 | [14] -0.14 | [15] 0.452 | [16] -0.06 | [17] 0.114 | [18] 0.17 | [19] 0.64

GTF3A (UniProt Q92664)
Chain of UniProt Q92664 (Q92664 whole entry, looked up): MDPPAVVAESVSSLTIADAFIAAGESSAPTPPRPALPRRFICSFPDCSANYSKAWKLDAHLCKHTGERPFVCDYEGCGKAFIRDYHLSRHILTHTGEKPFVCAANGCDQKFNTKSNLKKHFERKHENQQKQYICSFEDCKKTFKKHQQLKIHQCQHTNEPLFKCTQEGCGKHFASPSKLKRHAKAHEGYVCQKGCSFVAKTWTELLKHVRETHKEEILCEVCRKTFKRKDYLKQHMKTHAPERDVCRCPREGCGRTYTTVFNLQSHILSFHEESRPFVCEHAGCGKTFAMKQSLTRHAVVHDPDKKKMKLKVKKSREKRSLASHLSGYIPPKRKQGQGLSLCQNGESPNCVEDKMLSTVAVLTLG
inactive: [1] 0.034 | [2] -0.013 | [3] 0.065 | [5] -0.084 | [6] -0.036 | [8] 0.004 | [9] 0.249 | [10] 0.107 | [11] 0.074 | [13] 0.09 | [14] 0.125 | [15] -0.054 | [16] -0.075 | [17] 0.078 | [18] -0.035 | [19] -0.048 | [20] -0.053
